These results are taken from the supplement of paper PMC13094657.

Experiment [1] has as its system MDA-MB-231. Kind of experiment: cell viability relative to vehicle unstimulated control (fraction); higher = more viable cells. The conditions noted are these: pre-treatment time: 18 h then 24 h IFNg/TNF.
In experiment [2] the test system is MDA-MB-231. Kind of experiment: kynurenine production, fold change vs DMSO IFNg/TNF control; higher = more kynurenine produced (less inhibition). The conditions noted are these: pre-treatment time: 18 h then 24 h IFNg/TNF. The method in brief: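 MDA-MB-231 cells were seeded in 96-well plates at 7 × 10^4/well and, 24 h later, pre-treated for 18 h with each natural product in 0.1% DMSO. They were then stimulated for 24 h at 37°C with IFNγ (1 U/ml) and TNF (6.25 ng/ml). Supernatants were treated with trichloroacetic acid and p-dimethylaminobenzaldehyde and read at 492 nm against 0–100 μM standards. Kynurenine production is expressed as fold change over cytokine-stimulated vehicle wells on the same plate and, in the first screening round, averaged across duplicate plates.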

Structures are written as SMILES. Counter-ions that a name gives are not always drawn. ± gives the standard deviation of the averaged measurements.
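Throughout, for cell viability relative to vehicle unstimulated control: viability of the cells left after supernatant collection, read with Deep Blue dye added for 4 h, as absorbance at 570 nm minus 600 nm.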

Consider `CC(C)=CCC[C@](C)(O[C@@H]1O[C@H](CO)[C@@H](O)[C@H](O)[C@H]1O)[C@H]1CC[C@]2(C)[C@@H]1[C@H](O)C[C@@H]1[C@@]3(C)CC[C@H](O)C(C)(C)[C@@H]3[C@@H](O)C[C@]12C` [Ginsenoside F1] (compound dose: 10 uM), for which, in experiment [1], the cell viability came to 0.982 ± 0.05. In addition, in experiment [2], the kynurenine production was determined as 1.13 ± 0.066.

As to `O=C(O)c1cncc(C(=O)O)c1` [3-5-pyridinedicarboxylic acid] (compound dose: 10 uM), the cell viability in experiment [1] came out at 1.04 ± 0.044. Moreover, the kynurenine production in experiment [2] was found to be 0.983 ± 0.025.

Turning to `COc1ccc2c3c1O[C@H]1C[C@@H](O)C=C[C@@]31CCN(C)C2` [Galantamine hydrobromide] (compound dose: 10 uM), the cell viability in experiment [1] came to 1.04. Besides, the kynurenine production in experiment [2] turned out to be 0.792 ± 0.067.

On to `CC(CC(=O)C[C@@H](C)[C@H]1CC(=O)[C@@]2(C)C3=C(C(=O)C[C@]12C)[C@@]1(C)CC[C@H](O)C(C)(C)[C@@H]1C[C@@H]3O)C(=O)O` (stereo partly specified) [Ganoderic acid B] (compound dose: 10 uM), for which the cell viability in experiment [1] was determined as 0.95 ± 0.032. Besides, the kynurenine production in experiment [2] stood at 0.774 ± 0.18.

For `C=C(C)[C@H]1CC=C(C)C(=O)C1` [D(+)-carvone] (compound dose: 10 uM), the cell viability in experiment [1] was found to be 1 ± 0.026. In addition, in experiment [2], the kynurenine production stood at 0.864 ± 0.022.

As for `CC1=CC[C@@H](C(C)(C)O)CC1` [(-)-α-Terpineol] (compound dose: 10 uM), in experiment [1], the cell viability was found to be 1.07 ± 0.061. Also, the kynurenine production in experiment [2] is 0.84 ± 0.24.

For `C[C@@H]1O[C@@H](O[C@H]2[C@H](O[C@H]3[C@H](O[C@H]4CC[C@]5(C)[C@H]6CC=C7[C@@H]8CC(C)(C)CC[C@]8(C(=O)O)CC[C@@]7(C)[C@]6(C)CC[C@H]5C4(C)C)OC[C@H](O)[C@@H]3O)O[C@H](CO)[C@@H](O)[C@@H]2O)[C@H](O)[C@H](O)[C@H]1O` [Raddeanin A] (compound dose: 10 uM), in experiment [1], the cell viability turned out to be 0.0234 ± 0.033. In addition, the kynurenine production in experiment [2] came to 0.116 ± 0.011.

`C=C1[C@H](OC(=O)C(C)C)[C@@H](O)[C@@H](OC(=O)c2cccnc2)C(C)(C)/C=C/[C@H](C)[C@H](OC(C)=O)[C@@]2(O)C[C@@](C)(OC(C)=O)[C@H](OC(=O)c3ccccc3)[C@@H]2[C@H]1OC(C)=O` [Jatrophane 3] (compound dose: 10 uM): in experiment [1], the cell viability turned out to be 1.04 ± 0.056. Also, the kynurenine production in experiment [2] is 0.82 ± 0.18.
